FGF22 binding: binders of human FGF22 protein, primary screen, FGF22 synaptogenesis inhibitor project, biophysical, thermal shift, single point; 340,000 compounds, 1.5% hits; recombinant FGF22 thermal shift, SYPRO orange fluorescence; percent of sucrose octasulfate shift, DMSO zero; Fibroblast growth factor 22 (Homo sapiens), Q9HCT0; AID 651658, 2012; activity (Tm shift, normalised), % at 9.99 µM;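 active means mean Tm shift, scaled 0 neutral to 100 positive control, at about 1.3% or above, every replicate too, limit read from the data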
Target sequence (Q9HCT0 whole entry, looked up): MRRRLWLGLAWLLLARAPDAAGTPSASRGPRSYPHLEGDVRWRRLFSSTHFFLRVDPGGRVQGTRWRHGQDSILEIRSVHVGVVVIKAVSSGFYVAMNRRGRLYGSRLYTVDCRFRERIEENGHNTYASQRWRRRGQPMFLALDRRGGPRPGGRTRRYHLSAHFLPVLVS
ADAM10 inh: human ADAM10 inhibitors, primary screen, biochemical, QFRET, HTS | 370,000 compounds, 0.62% hits | inhibition, % at 7 µM | recombinant ADAM10, EDANS/DABCYL FRET peptide cleavage, 3 h | Disintegrin and metalloproteinase domain-containing protein 10 (Homo sapiens), O14672;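 active means inhibition above a per-campaign cutoff equal to the mean of compounds falling between control-based bounds plus 3 SD, cut at about 20% in these data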;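 further: 0% = DMSO wells while the 100% control is not disclosed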
proKLK7 act: proKLK7 zymogen activators, primary screen, biochemical, fluorescence intensity; Kallikrein-7 (Homo sapiens), P49862; purified proKLK7, EDANS-DABCYL substrate fluorescence; 100% is mature enzyme control, 0% vehicle; 370,000 compounds, 0.9% hits; activation, % at 7 µM;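 active means activation above the mean of all tested compounds plus 3 SD, computed per campaign excluding outliers beyond control limits, cut at about 13% in these data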
Target sequence (P49862 whole entry, looked up): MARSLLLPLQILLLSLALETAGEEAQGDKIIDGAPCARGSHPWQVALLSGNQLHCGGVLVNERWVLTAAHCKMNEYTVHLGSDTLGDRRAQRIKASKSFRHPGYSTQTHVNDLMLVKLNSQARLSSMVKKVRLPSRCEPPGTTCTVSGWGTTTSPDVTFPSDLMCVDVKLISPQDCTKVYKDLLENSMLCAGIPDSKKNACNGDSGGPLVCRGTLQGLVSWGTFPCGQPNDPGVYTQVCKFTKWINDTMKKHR
ADAM17 inh: ADAM17 inhibitors, primary screen, biochemical, QFRET; AID 720648, 2013; 370,000 compounds, 0.83% hits; inhibition, % at 6.95 µM; Disintegrin and metalloproteinase domain-containing protein 17 (Homo sapiens), P78536; recombinant ADAM17, EDANS/DABCYL FRET peptide cleavage;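 active means inhibition above the mean of compounds lying between control limits plus 3 SD, set per campaign, cut at about 8.5% in these data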;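 further: 0% = DMSO-only wells as the low control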
Ecoli rRNA inh: reduced GFP signal of wild-type E. coli, primary screen, bacterial rRNA inhibitor project, GFP/RFP fluorescence, OD600, single point. E. coli WT GFP vs humanized-ribosome RFP mutants, 24 h; active compounds read low; DMSO median 0, no signal -100. GFP signal change (wild-type ribosome), % (concentration not given with the values). 350,000 compounds, 1.6% hits;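 active means significant combined selectivity score with lowered wild-type GFP, culture density cut under 30%, mutant RFP and density less affected; inactive means any of these conditions unmet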
Starred values were filed as active, the others as inactive; x = no result shown. Hits are enriched below; roughly 3.8% of the tested compounds scored in any of these assays.

SMILES	FGF22 binding	ADAM10 inh	proKLK7 act	ADAM17 inh	Ecoli rRNA inh
C[C@H](NC(=O)[C@@H]1[C@@H](CO)[C@@H]2Cn3c(cccc3=O)[C@H]1N2C(=O)C1CCCC1)c1ccccc1	-0.2	x	x	x	3.3
Cc1ccc(NC(=O)COC(=O)Cn2nc(-c3ccc(F)cc3)oc2=O)cc1C	43.5*	-0.8	1.1	1.0	-3.4
CO[C@H]1CN(C)C(=O)c2ccc(NC(C)=O)cc2OC[C@@H](C)N(Cc2ccncc2)C[C@H]1C	x	x	x	x	-2.8
C[C@H]1CN([C@@H](C)CO)S(=O)(=O)c2ccc(-c3ccc(F)cc3)cc2O[C@H]1CN(C)C(=O)Nc1ccc(F)cc1	x	x	x	x	-2.5
CCCCC(CCC(=O)Nc1cc([N+](=O)[O-])ccc1O)C(=O)O (centres undefined)	0.5	5.3	-0.8	0.8	7.5
O=C1c2ccccc2C(=O)N1Cc1cnc(N2CCN(c3ccccc3)CC2)s1	0.1	4.5	0.1	-4.4	-28.1*
C[C@@H]1CN([C@H](C)CO)C(=O)c2ccccc2-c2ccccc2CO[C@H]1CN(C)C(=O)Nc1cccc(Cl)c1Cl	x	x	x	x	0.3
O=C(Nc1ccccc1)N[C@H]1CC[C@@H](CCNC(=O)c2ccccc2F)O[C@@H]1CO	-0.1	x	x	x	5.0
COc1ccc(S(=O)(=O)N(C)C[C@@H]2OCCCC[C@@H](C)Oc3ccc(NS(=O)(=O)c4ccc(F)cc4)cc3C(=O)N([C@@H](C)CO)C[C@H]2C)cc1	0.2	x	x	x	-5.0
COCCNC(=O)/C(C#N)=C/c1ccc2c(c1)OCO2	43.6*	-6.5	-0.3	-6.2	10.8
CCn1cc(CN2N=C(C)CC2c2ccccc2)c(C)n1 (centres undefined)	44.0*	-0.6	-0.6	-0.8	7.5
COc1ccc(-c2cc(C(=O)N3CCCCCC3)c3ccccc3n2)c(OC)c1	0.1	-186.5	-2.2	-55.2	-33.2*
Cc1noc(C)c1S(=O)(=O)N(C)C[C@H]1OCCCC[C@H](C)Oc2ccc(NC(=O)NC3CCCCC3)cc2C(=O)N([C@H](C)CO)C[C@H]1C	x	x	x	x	0.2
CC(C)(C)c1ccccc1NC(=O)Cn1cnc2cc([N+](=O)[O-])ccc2c1=O	42.9*	-3.6	-0.3	-4.3	11.4
Cc1ccc2ncnc(Nc3ccc(C)c(C)c3)c2c1	0.0	-10.4	0.5	-4.0	-27.4*
C[C@@H]1CN([C@@H](C)CO)C(=O)c2cc(NC(=O)CCCN(C)C)ccc2O[C@@H](C)CCCCO[C@H]1CN(C)Cc1ccc(C(F)(F)F)cc1	0.1	x	x	x	6.8
CCC(=O)Nc1ccc2c(c1)C(=O)N(C)[C@H]1CC[C@H](CC(=O)NCc3ccccc3Cl)O[C@@H]1CO2	0.1	x	x	x	-0.2
CC(C)c1ccc(NC(=O)CNS(=O)(=O)c2ccc(F)cc2)cc1	43.2*	9.6	-0.4	2.6	10.5
COc1ccc(-c2nnc(SCC(=O)Nc3cccc4ccccc34)n2Cc2ccco2)cc1	x	3.3	-1.4	2.2	x
COc1ccc(CCNS(=O)(=O)c2ccccc2[N+](=O)[O-])cc1OC	0.1	-3.4	-0.3	-1.7	-1.9
COc1ccc([C@H]2CC(=O)C[C@@H](CCn3cc(-c4ccncc4)nn3)O2)cc1	0.1	1.0	0.3	-1.2	15.5
CO[C@H]1CN(C)C(=O)c2ccc(NC(C)=O)cc2OC[C@@H](C)N(C(=O)c2cccnc2)C[C@@H]1C	0.2	x	x	x	1.7
COc1ccc(/C=C/C(=O)Nc2ccccc2F)cc1S(=O)(=O)N1CCOCC1	-0.4	-2.8	0.1	-0.7	-19.8*
C=CCN(c1ccccc1OC)S(=O)(=O)c1cccc(C(=O)OCC(=O)c2c(N)n(C)c(=O)n(C)c2=O)c1	0.1	3.9	-0.2	2.3	-18.6*
COc1cc(C(=O)Nc2nnc(S(=O)(=O)N3CCCCCC3)s2)cc(OC)c1OC	0.1	0.8	0.0	5.3	-30.6*
SMILES	FGF22 binding	ADAM10 inh	proKLK7 act	ADAM17 inh	Ecoli rRNA inh
O=C(c1c[nH]c(C(=O)N2CCN(c3ccccc3F)CC2)c1)c1cccc(Cl)c1Cl	0.1	-9.3	-0.1	-4.9	-27.5*
O=C(C[C@@H]1CC[C@@H](NC(=O)Cc2cccnc2)[C@@H](CO)O1)Nc1ccc(-c2ccccc2)cc1	0.0	x	x	x	-4.5
CCCNC(=O)c1cc2c(c(-c3cccc(-c4ccc(F)cc4)c3)n1)[C@@H](CCO)N(S(=O)C(C)(C)C)C2 (some centres undefined)	0.2	8.8	0.2	7.4	-10.7
Oc1ccc(CN2CCN(Cc3ccccc3)CC2)c2cccnc12	x	13.2	-0.1	0.1	x
C[C@@H]1CN([C@H](C)CO)C(=O)c2cc(NS(=O)(=O)c3ccc(F)cc3)ccc2O[C@H]1CN(C)S(C)(=O)=O	x	x	x	x	3.6
C[C@H](NC(=O)[C@@H]1[C@@H](CO)[C@@H]2Cn3c(ccc(-c4cccnc4)c3=O)[C@@H]2N1C)c1ccccc1	-0.2	x	x	x	-3.1
CCC(=O)N1CCC2(CC1)CN(C(=O)Cc1ccccc1)[C@@H](CO)c1c2c2ccc(OC)cc2n1C	-0.3	x	x	x	-2.7
COc1ccc(CCn2c(N)c(S(=O)(=O)c3cccs3)c3nc4ccccc4nc32)cc1OC	0.2	-44.3	-0.2	-16.4	-20.8*
COc1ccc(-c2ccc(NC(=O)c3ccco3)cc2)nn1	1.8*	-16.8	-1.1	-4.8	-7.4
CC[C@@]1(C(=O)OC)N[C@H](CN(C)C(=O)c2ccc(C)cc2)[C@@H]2C(=O)N(C)C(=O)[C@@H]21	43.9*	4.3	-0.1	3.4	2.0
Cc1ccc(Cl)cc1N1CCN(C(=O)Cc2c(C(=O)O)[nH]c3ccccc23)CC1	0.4	-1.3	0.1	2.3	-30.4*
Cc1cc(-c2ccccc2)nc2cc(C(N)=O)nn12	x	-106.7	1.1	-38.4	x
CSc1cccc(NC(=O)CSc2nc3ccccc3o2)c1	1.0	2.9	0.6	5.8	-25.0*
O=C(NN1C(=O)C2C3C=CC(C3)C2C1=O)c1ccccc1 (centres undefined)	0.1	-6.0	-0.3	-2.1	4.4
COc1ccc(C(=O)Nc2cccnc2Sc2ccc(Cl)cc2)cc1	29.0*	-0.5	0.3	-3.4	-4.8
O=C(Nc1ccc(Cl)cc1Cl)Nn1cnnc1	-0.1	2.3	0.9	-2.2	6.5
Cn1cccc1Cc1nnc(SCC(=O)N2CCCC2)n1CCc1ccccc1	43.1*	-15.3	0.9	-2.2	5.8
COc1cccc(S(=O)(=O)N[C@@H]2CC[C@H](CCNC(=O)Nc3cc(F)ccc3F)O[C@@H]2CO)c1	0.0	x	x	x	-6.2
COC(=O)c1ccc(CO/N=C/c2ccc(OC)cc2)o1	43.8*	4.2	0.2	6.0	-18.0
CC(C)(C)OC(=O)NCc1ccc(CNC(=O)c2nc[nH]c2C(=O)NCc2ccc(CNC(=O)OC(C)(C)C)cc2)cc1	-0.2	10.6	-0.1	12.0*	9.6
CC1CCC(NC(=O)C2CCN(S(=O)(=O)c3ccc4nc5c(c(C(=O)O)c4c3)CC(C)CC5)CC2)CC1 (centres undefined)	43.2*	-14.5	0.5	-4.8	24.1

High-throughput results as filed in PubChem BioAssay.
